Laboratory results as given in the supplement of paper PMC10981050.
Values joined by “and” are separate entries in the source; they are usually repeats but may differ in a detail not shown here. Equal entries are not always repeated. Structures can show the parent of a compound that is named as a salt.

What was measured:
Assay in all cases: cell viability relative to vehicle control; higher = less cytotoxic
Conditions in all cases: 10 µM
K562 = tested on: K562
Method in brief: (§1)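 Screening covered the Selleck bioactive, kinase and epigenetic probe libraries, less identity-inconsistent compounds, on CRISPR-edited mutant clones and isogenic wild-type clones of four leukaemia lines. Cells, at 2000 per well in 50 µL medium, received a single 10 µM acoustically dispensed dose. After 48 h the supernatant was removed and CellTiter-Glo luminescence was read. Viability was analysed in Genedata Screener as percent of the on-plate vehicle control.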

MARIMO = tested on: MARIMO
Method in brief: as §1

MOLM14 = tested on: MOLM14
Method in brief: as §1

OCI-AML2 = tested on: OCI-AML2
Method in brief: as §1

SMILES	cell viability (K562; SRSF2 genotype: SRSF2 P95H/wt)	cell viability (K562; SRSF2 genotype: SRSF2 wt/wt) [%]	cell viability (MARIMO; SRSF2 genotype: SRSF2 P95H/wt) [%]	cell viability (MARIMO; SRSF2 genotype: SRSF2 wt/wt) [%]	cell viability (MOLM14; SRSF2 genotype: SRSF2 P95H/wt) [%]	cell viability (MOLM14; SRSF2 genotype: SRSF2 wt/wt) [%]	cell viability (OCI-AML2; SRSF2 genotype: P95H/wt) [%]	cell viability (OCI-AML2; SRSF2 genotype: wt/wt) [%]
CN1CCCC(n2nc(Cc3ccc(Cl)cc3)c3ccccc3c2=O)CC1 (stereo unspecified) [Azelastine hydrochloride (Astelin)]	87% and 91%	92.6	88.1	90.3	78.9	88.6	75.9	72.6
COc1ccc(-c2oc3c(CC=C(C)C)c(O[C@@H]4O[C@H](CO)[C@@H](O)[C@H](O)[C@H]4O)cc(O)c3c(=O)c2O[C@@H]2O[C@@H](C)[C@H](O)[C@@H](O)[C@H]2O[C@@H]2OC[C@@H](O)[C@H](O)[C@H]2O)cc1 [Epmedin B]	103% and 99.7%	102	105	93	110	102	103	99.5
CC1=C(CC(=O)O)c2cc(F)ccc2/C1=C\c1ccc([S+](C)[O-])cc1 (stereo unspecified) [Sulindac (Clinoril)]	109% and 99.8%	96.8	88.6	112	92.5	100	94.2	102
Nc1ccn([C@@H]2O[C@H](CO)[C@@H](O)[C@@H]2O)c(=O)n1 [Cytarabine hydrochloride]	83.4% and 98.6%	94.9	28.6	30.5	7.14	1.49	6.92	8.04
CCCN(CCC)S(=O)(=O)c1ccc(C(=O)O)cc1 [Probenecid (Benemid)]	99.3% and 88.4%	91	92.1	101	96.4	97	96.2	88.9
C=CC(=O)Nc1ccc(CN2C(=O)N(c3cc(OC)cc(OC)c3)Cc3cnc(Nc4ccc(N5CCN(C)CC5)cc4)nc32)cc1	66.2% and 73.3%	77.8	81.2	78.8	37.9	40.1	25.8	34.5
CCCCCCCC(=O)N[C@H](CN1CCCC1)[C@H](O)c1ccc2c(c1)OCCO2 [Eliglustat (Tartrate)]	95.2% and 103%	99.4	91.1	89.7	90	99.9	94	97.1
NC(=O)Nc1cc(-c2cccc(F)c2)sc1C(=O)N[C@H]1CCCNC1	3.91% and 4.76%	6.23	13.3	13.4	1.02	0.84	2.47	8.51
CC(C)c1ccc(C=O)cc1 [4-Isopropylbenzaldehyde]	94.1% and 90.8%	92.4	94.5	99.9	86.2	94.9	89.9	93.4
C[n+]1c2n(c(=O)c3ccccc31)CCc1c-2[nH]c2ccccc12 [Dehydroevodiamine]	93.1% and 93.3%	91.5	88.7	88.2	94.8	98.2	97.2	87.5
C[C@H](CCC(=O)NCCS(=O)(=O)O)[C@H]1CC[C@H]2[C@@H]3[C@@H](O)C[C@@H]4C[C@H](O)CC[C@]4(C)[C@H]3CC[C@]12C [Tauroursodeoxycholic Acid]	102%	99	99.4	108	107	103	95.8	114
C=C1C(=O)O[C@@H]2C[C@@]3(C)CCCC(=C)[C@@H]3C[C@H]12 [Isoalantolactone]	27.5% and 44.2%	40.2	23	25.4	12	16.1	1.8	6.98
COc1ccccc1-c1cc(Nc2cccc(CS(N)(=O)=O)c2)ncn1	90.2% and 89.9%	91.5	29.4	45.6	26.5	5.12	18.1	30
CCc1ccc(CCOc2ccc(CC3SC(=O)NC3=O)cc2)nc1 (stereo unspecified) [Pioglitazone hydrochloride (Actos)]	100% and 97%	93.4	104	102	96.4	100	95.7	93.5
CCOC(=O)C1=C(COCCN)NC(C)=C(C(=O)OC)[C@@H]1c1ccccc1Cl [Levamlodipine]	75.1% and 83.2%	77	72.9	75	50.3	52	30.2	39.7
CCNC1(C(N)=O)CCN(c2ncnc3c2nc(-c2ccccc2Cl)n3-c2ccc(Cl)cc2)CC1	79.4% and 80.8%	79.1	83.1	101	78.2	84.3	88.2	93
CCCN1CCCC[C@H]1C(=O)Nc1c(C)cccc1C [Ropivacaine HCl]	91% and 94.8%	94.2	99.7	89	95	95.4	98	95.6
O=C(Nc1ncc([N+](=O)[O-])s1)c1ccccc1O [Tizoxanide]	82% and 82.9%	88.8	90.3	94.2	96.9	100	91.2	96.1
C=C1C(=O)O[C@@H]2/C=C(\C)CC/C=C(\C)CC[C@@H]12 [Costunolide]	23.8% and 32%	41.4	25.3	17.8	3.29	5.5	2.25	7.11
CCCc1nc(C(C)(C)O)c(C(=O)OCc2oc(=O)oc2C)n1Cc1ccc(-c2ccccc2-c2nnn[nH]2)cc1 [Olmesartan medoxomil (Benicar)]	105% and 103%	106	109	111	97.2	104	104	106
O=C1C=C2C=C[C@@H](O)[C@H](O)[C@H]2O1 [Griffonilide]	101%	96.4	98.7	104	99.3	97.2	103	100

SMILES	cell viability (K562; SRSF2 genotype: SRSF2 P95H/wt)	cell viability (K562; SRSF2 genotype: SRSF2 wt/wt) [%]	cell viability (MARIMO; SRSF2 genotype: SRSF2 P95H/wt) [%]	cell viability (MARIMO; SRSF2 genotype: SRSF2 wt/wt) [%]	cell viability (MOLM14; SRSF2 genotype: SRSF2 P95H/wt) [%]	cell viability (MOLM14; SRSF2 genotype: SRSF2 wt/wt) [%]	cell viability (OCI-AML2; SRSF2 genotype: P95H/wt) [%]	cell viability (OCI-AML2; SRSF2 genotype: wt/wt) [%]
O=C(O)CSc1cc(NS(=O)(=O)c2ccc(Br)cc2)c2ccccc2c1O	86.4% and 79.9%	94.8	95.5	94.5	73.9	89.3	97.9	107
CNC1CCC(N(Cc2cccc(-c3ccncc3)c2)C(=O)c2sc3ccccc3c2Cl)CC1 (stereo unspecified) [Smoothened Agonist (SAG) HCl]	18.8% and 30.6%	29.8	53.8	51.4	36.6	48.6	3.18	26.1
C[C@H](NC(=O)/C(C#N)=C/c1cccc(Br)n1)c1ccccc1	25.6% and 17.4%	20.6	11.2	7.31	2.5	0.75	10.2	7.71
C[C@]12C=CC(=O)C=C1CC[C@@H]1[C@@H]2[C@@H](O)C[C@@]2(C)[C@H]1CC[C@]2(O)C(=O)CO [Prednisolone]	105% and 98.9%	106	101	103	98.5	96.3	91.1	111
O=C(O)C=Cc1cccc(O)c1 [3-Hydroxycinnamic acid]	106% and 93.7%	97.5	86.6	97.3	87.9	93.2	91.4	94.3
O=C1C[C@@H](c2ccc(O)cc2)Oc2cc(O)cc(O)c21 [Naringenin]	99.2% and 105%	103	106	107	111	112	96.5	96.7
Cn1cc(-c2ccc3nnc(C(F)(F)c4ccc5ncccc5c4)n3n2)cn1	94.1% and 97.8%	98.8	102	105	96	99.2	86.9	89.6
C[C@H](CCC(=O)O)[C@H]1CC[C@H]2[C@@H]3[C@H](O)C[C@@H]4C[C@H](O)CC[C@]4(C)[C@H]3C[C@H](O)[C@]12C [Sodium cholate]	103% and 101%	94.5	88.2	96.6	89.8	93.4	88	96.5
CC(ONC(=O)c1cc(C(F)(F)F)cc(C(F)(F)F)c1)C(=O)Nc1ccc(Cl)cc1 (stereo unspecified)	78.9% and 81%	78.8	95.5	102	88.7	93.2	82	90.7
CN1CCC(CNc2ccc3ncc(-c4cccc(OC(F)(F)F)c4)n3n2)CC1 [SGI-1776 free base]	1.35% and 1.49%	2.08	0.84	2.75	0.45	0.48	0.42	0.66
CC(COc1ccccc1Cc1ccccc1)N1CCCCC1 (stereo unspecified) [Benproperine phosphate]	82.8% and 87.2%	91.3	70.4	78.5	82.5	88.2	93.7	84.7
CC(C)C[C@H](NC(=O)CNC(=O)c1cc(Cl)ccc1Cl)B(O)O [Ixazomib (MLN2238)]	2.07%	3.87	0.76	3.15	0.41	0.47	0.44	1.8
CCC1=C[C@@H]2CN(C1)Cc1c([nH]c3ccccc13)[C@@](C(=O)OC)(c1cc3c(cc1OC)N(C)[C@H]1[C@@](O)(C(=O)OC)[C@H](OC(C)=O)[C@]4(CC)C=CCN5CC[C@]31[C@@H]54)C2 [Vinorelbine Tartrate]	15% and 35%	31.6	7.46	7.57	0.68	0.99	1.63	3.83
CC(CN(C)C)Oc1nc(Nc2cc3cccc(Cl)c3cn2)cnc1C#N (stereo unspecified)	50.7% and 62.5%	44.9	62.2	56.3	15.7	8.7	17	18.5
CCCCS(=O)(=O)N[C@@H](Cc1ccc(OCCCCC2CCNCC2)cc1)C(=O)O [Tirofiban Hydrochloride]	94.8% and 103%	96	89.6	104	101	99.6	100	107
CC(C)c1c(C(=O)Nc2ccccc2)c(-c2ccccc2)c(-c2ccc(F)cc2)n1CC[C@@H](O)C[C@@H](O)CC(=O)O [Atorvastatin calcium (Lipitor)]	67.2% and 88.5%	56.9	52	50.4	67.7	91.5	41.1	45.6
C[C@H](CCC(=O)NCCS(=O)(=O)O)[C@H]1CC[C@H]2[C@@H]3[C@H](O)C[C@@H]4C[C@H](O)CC[C@]4(C)[C@H]3C[C@H](O)[C@]12C [Taurocholic acid sodium salt hydrate]	110% and 102%	107	107	108	103	111	106	107
CC(C)CCCC(C)C1CCC2C3=CC=C4CC(O)CCC4(C)C3CCC21C (stereo unspecified) [7-Dehydrocholesterol]	88.5% and 88.6%	96.5	87.6	87	86.6	93.9	94.2	94.7
CCOC(=O)Nc1cc(-c2ccc(C)c(NS(C)(=O)=O)c2)nn2c(C)nnc12 [Bromosporine]	33.4% and 42%	49.7	9.42	13.9	3.2	1.48	1.03	4.94
CCCCCCCCCCCCCCCCOc1nc2ccc(C)cc2c(=O)o1 [Cetilistat]	107% and 111%	108	108	108	103	108	107	108
O=c1[nH]cnc2c1ncn2[C@@H]1O[C@H](CO)[C@@H](O)[C@H]1O [Inosine]	114% and 107%	121	102	118	99.7	111	98.3	114
